As a reminder, the IC50 is the concentration that inhibits the measured activity by half. The inhibition is the relative decrease from the control value, in per cent.

These results are taken from PubChem BioAssay AID2501 (Southern Research Specialized Biocontainment Screening …, 2010).

Molecules are shown by their SMILES. About 1,200 (55%) of roughly 2,200 compounds were called active. No cut-off is given here; in the data, nearly all actives have IC50 up to about 92 µM. So high a share suggests a set chosen from earlier hits. The list shows a part of the results.

The nature of this experiment: counter assay for TAg ATPase ADP read-out – biochemical, ADP-Hunter, fluorescence, counter-screen (AID 2501).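 For inhibition: 0% = enzyme with vehicle and 100% = reference inhibitor wells; higher means more inhibition.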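 Note: purified T antigen ATPase.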 As to conditions: series mostly up to 100 µM; inhibition: at the top concentration. A general note: A counterscreen serves to expose hits that act by an unwanted route or on another target.
Turning to `CNC(=S)Nc1ccc(Nc2ccccc2)cc1`, the IC50 was 4.39 µM (active).

`O=C1ON=C(c2ccccc2)/C1=C\c1ccco1`: the “inhibition” value is 26.6% (inactive).

As to `CCOc1cc(/C=C2\C(=N)N3N=C(S(=O)(=O)CC)SC3=NC2=O)ccc1OC(=O)c1ccco1`, the “inhibition” value is 8.45% [at 6.25 µM] (inactive).

Regarding `CCS(=O)(=O)C1=NN2C(=N)/C(=C\c3ccc(OC(=O)c4ccco4)c(OC)c3)C(=O)N=C2S1`, the IC50 was 54.2 µM (active).

`Cc1ccc(-c2nc(CN(Cc3cnn(C)c3)C(C)C)c(C)o2)o1`: the “inhibition” value is -4.39% (inactive).

With `COc1cc(/C=N/NC(=O)C2=NNC(=O)C2C)ccc1O` (stereo not drawn), the IC50 is 6.5 µM (active).

On to `CC1CCCN(c2ccc(N)cc2C(N)=O)C1` (stereo not drawn), for which the IC50 is 3.15 µM (active).

Take `CC(C)CC(NC(=O)CC12CC3CC(CC(C3)C1)C2)C(=O)NC1=NCCS1` (stereo not drawn): the “inhibition” value was -26.1% (inactive).

As for `COc1cc(/C=C2\SC(=S)N(C(Cc3ccccc3)C(=O)O)C2=O)ccc1O` (stereo not drawn), the IC50 was 6.37 µM (active).

With `COc1cc(Cl)ccc1NC(=O)COc1ccccc1C(=O)N1CCN(c2ccc(O)cc2)CC1`, the IC50 was 6.1 µM (active).

Take `O=C(C1CC1)N1CCN(c2ccc(O)cc2)CC1`: the IC50 was 3.4 µM (active).

In the case of `O=S(=O)(Nc1c(S(=O)(=O)c2ccccc2)c2nc3ccccc3nc2n1C1CCCCC1)c1ccccc1`, the “inhibition” value is -19.5% (inactive).

In the case of `O=C(c1ccco1)N1CCCC(Nc2ccc3c(c2)OCCO3)C1` (stereo not drawn), the IC50 was 13.5 µM (active).

With `Cc1ccc(CNc2ccc(N3CCOCC3)cc2)cc1`, the IC50 is 3.89 µM (active).

Regarding `COc1ccc(N=Cc2nc(-c3ccccc3)oc2OC(C)=O)cc1`, the “inhibition” value is 4.59% (inactive).

In the case of `COc1ccc(NC(=O)CN(C)C(=O)CCc2nc3cc(S(=O)(=O)N4CCOCC4)ccc3n2C)cc1`, the “inhibition” value is -2.23% (inactive).

As to `O=C(CC(Sc1ccc(Br)cc1)C(=O)O)c1ccc(Br)cc1` (stereo not drawn), the “inhibition” value is 28.3% (inactive).

In the case of `N#CCSc1nc(-c2ccccc2)nc2ccccc12`, the “inhibition” value was -9.94% (inactive).

On to `N#C/C(=C\c1ccc(O)c(O)c1)C(=O)NCc1ccccc1`, for which the half-inhibitory concentration (IC50) was 7.7 µM (active).

Regarding `CSc1nc(-c2ccco2)nn1S(C)(=O)=O`, the “inhibition” value is -7.36% (inactive).

In the case of `Cc1cc(C(=O)c2cccs2)c(N)s1`, the IC50 is 32.8 µM (active).

For the compound `O=C(CNS(=O)(=O)c1cccc(Cl)c1)OCc1csc(-c2ccccc2)n1`, the “inhibition” value was 20.6% (inactive).

For `COc1cccc(CNc2ccc3[nH]c(=O)[nH]c3c2)c1OCc1ccccc1`, the IC50 was 3.98 µM (active).

As for `NC(=O)N/N=C/c1ccc(N2CCOCC2)s1`, the IC50 is 10.7 µM (active).

On to `O=C1OC2(c3ccccc31)c1cc(I)c(O)c(I)c1Oc1c2cc(I)c(O)c1I`, for which the “inhibition” value was -22.2% (inactive).

Consider `O=C(CCOc1ccccc1)N1CCN(c2ccc(O)cc2)CC1`, for which the IC50 was 3.56 µM (active).

For the compound `CN(C)c1ccc(NC(=O)CN2CCN(CC(=O)Nc3ccc(F)cc3)CC2)cc1`, the IC50 is 9.6 µM (active).

Take `N#C/C(=C\c1ccc(O)c(O)c1)C(=O)NCCCc1ccccc1`: the IC50 was 8.38 µM (active).

On to `O=[N+]([O-])c1c(Nc2ccc(O)cc2)cc(Cl)c2nonc12`, for which the IC50 was 26.9 µM (active).

Regarding `Cc1c(C)n(Cc2ccccc2)c2ncnc(NN)c12`, the “inhibition” value was -100% (inactive).

With `Cc1nc2ncccn2c1-c1csc(Nc2ccc(N(C)C)cc2)n1`, the IC50 is 7.2 µM (active).

As to `CCCn1cnc2cc(NCc3cccc(OC)c3O)ccc21`, the IC50 is 4.87 µM (active).

In the case of `COc1ccc2c(c1)c(C(=O)N/N=C/c1ccc(O)c(O)c1)c(C)n2C`, the IC50 is 14.6 µM (active).

Turning to `O=C(CCN1C(=O)/C(=C\c2ccco2)SC1=S)Nc1ccc(C(=O)O)c(O)c1`, the “inhibition” value was -4.22% (inactive).

`COc1ccc(NC2CCCN(C(=O)c3cccc(C(F)(F)F)c3)C2)cc1OC` (stereo not drawn): the IC50 was 12 µM (active).

As to `Nc1ccc(OCC(O)C[n+]2ccc(CCS(=O)(=O)[O-])cc2)cc1` (stereo not drawn), the IC50 is 4.65 µM (active).

Turning to `CCCCOC(=O)Nc1ccc(N(C)C)cc1`, the IC50 was 4.65 µM (active).

`Cc1cc(C)n(CCc2nc(-c3ccco3)cs2)n1`: the “inhibition” value is -6.36% (inactive).

On to `OCCc1c[nH]c2ccc(C(F)(F)F)cc12`, for which the “inhibition” value is 8.25% (inactive).

For `CC(=O)O[C@H]1C[C@@]2(C)[C@@H](C[C@@H](O)[C@H]3[C@@]4(C)CC[C@@H](O)[C@@H](C)C4CC[C@@]32C)/C1=C(\CCC=C(C)C)C(=O)O` (stereo partly drawn), the “inhibition” value was 28.7% (inactive).

`COC/C=C/C1=CC2=CC(=O)C(C)(O)C(=O)C2=CO1` (stereo not drawn): the “inhibition” value was 18.6% (inactive).

As to `COc1cccc(C(=O)Nc2ccc3c(c2)n(C)c(=O)n3C)c1`, the IC50 is 12.6 µM (active).

On to `COc1ccc(/C=C2\C(=O)ON=C2c2ccccc2)cc1`, for which the “inhibition” value is 14.8% (inactive).

Take `Nc1ccc(O)c2ccccc12`: the “inhibition” value is 5.37% (inactive).

Regarding `CCCNC(=O)c1ccc(CNc2c(N3CCC(C(=O)OCC)CC3)c(=O)c2=O)cc1`, the “inhibition” value is -20.8% (inactive).

As for `COc1ccc(NS(=O)(=O)c2ccc(NS(=O)(=O)c3ccc(SC)cc3)cc2)c(OC)c1`, the “inhibition” value was 7.44% (inactive).

With `COc1cc(/C=N\NC(=O)c2c(C)nc3cc(C)ccn23)ccc1O`, the IC50 was 4.52 µM (active).

Regarding `COC(=O)C1=C(C)N(Cc2ccccc2)C(=NCCCCO)N[C@H]1c1ccccc1`, the “inhibition” value was 25.4% (inactive).

As to `COc1ccc(-n2c(=S)[nH]c3cc(C(=O)NCc4ccco4)ccc3c2=O)c(OC)c1`, the “inhibition” value is 19.3% (inactive).

Consider `O=c1cc(-c2ccc(O)cc2)oc2c(C3OCC(O)C(O)C3O)c(O)c(C3OC(CO)C(O)C(O)C3O)c(O)c12` (stereo not drawn), for which the IC50 was 17.3 µM (active).

For `CCOc1ccc(NCc2cccn2-c2nnc(N3CCC(C(=O)NCCCN4CCCCC4C)CC3)s2)cc1` (stereo not drawn), the IC50 was 6.99 µM (active).

In the case of `CC(OC(=O)c1ccccc1C(=O)N(C)c1ccccc1)C(=O)Nc1ccc(C(N)=O)cc1` (stereo not drawn), the “inhibition” value is 14.8% (inactive).

Regarding `Cc1ccccc1NC(=O)CSc1nnc(-c2ccco2)c(-c2ccco2)n1`, the “inhibition” value is 9.02% (inactive).

As for `CCOc1cc(C(c2c(C)[nH][nH]c2=O)c2c(C)[nH][nH]c2=O)ccc1O`, the IC50 was 4.65 µM (active).

Take `Cc1ccc(NC(=O)NCCN2CCCCC2)cc1Cl`: the “inhibition” value is 14.2% (inactive).

Turning to `CCOC(=O)C1(CCc2ccccc2)CCN(C(=O)CCc2cnn(C)c2)CC1`, the “inhibition” value is -29.5% (inactive).

Consider `COc1cc(/C=C(\C#N)c2ccccn2)cc(OC)c1O`, for which the half-inhibitory concentration (IC50) was 4.83 µM (active).

Take `C=CCNc1nnc(SC2CC(=O)N(c3ccc(OC)cc3)C2=O)s1` (stereo not drawn): the IC50 is 11.2 µM (active).

In the case of `Oc1ccc(/C=N/NC(=S)NCC2CCCO2)cc1` (stereo not drawn), the IC50 was 2.58 µM (active).

In the case of `C=CCc1ccc(OCCN2CCc3ccccc3C2)c(OC)c1`, the “inhibition” value was -23.3% (inactive).

Turning to `COc1cc(/C=N/NC(=O)c2ccc3c(c2)OCCO3)cc(Cl)c1O`, the IC50 was 6.64 µM (active).

With `CCOC(=O)N1CCN(C(=O)c2ccc3c(SCC(=O)O)c4c(nc3c2)CCCC4)CC1`, the “inhibition” value is -5.78% (inactive).

`CN(C)c1ccc(NC(=O)C(=O)C2C(=O)Nc3ccccc32)cc1` (stereo not drawn): the IC50 is 1.57 µM (active).

Turning to `COc1ccc(C(=O)CCNc2ccc(C)c(Cl)c2)cc1`, the “inhibition” value is 4.87% (inactive).

Take `O=C(N/N=C/c1ccc(O)c(O)c1)c1cc(-c2ccccc2)nc2ccccc12`: the IC50 is 36 µM (active).

For `O=C(Cn1cnc2c(nnn2Cc2ccccc2)c1=O)Nc1ccc2c(c1)OCCO2`, the “inhibition” value is -28.1% (inactive).

On to `COc1ccc(-c2cc(-c3ccco3)[nH]c(=O)c2C#N)cc1OC`, for which the “inhibition” value was -30% (inactive).

`COc1ccc(N2C(=O)/C(=C\c3ccco3)N=C2SCC(=O)NC(C)C)cc1Cl`: the “inhibition” value is -21.3% (inactive).

As for `Cc1cc(Cl)ccc1OCCn1cncn1`, the “inhibition” value was 16% [at 50 µM] (inactive).

In the case of `CNC(=O)c1ccc(-c2sc3nc(N4CCOCC4)c4c(c3c2N)CC(C)(C)OC4)o1`, the IC50 was 3.18 µM (active).

Regarding `O=c1c(C(c2c(O)nc3n(c2=O)CCS3)c2cccc3ccccc23)c(O)nc2n1CCS2`, the IC50 is 20.9 µM (active).

Consider `O=c1c2cc(O)c(O)cc2oc2cc(O)c(C3OC(CO)C(O)C(O)C3O)c(O)c12` (stereo not drawn), for which the IC50 is 6.35 µM (active).

Turning to `CCN(CC)c1ccc(NC(=O)c2cccc(F)c2)c(C)c1`, the IC50 was 9.01 µM (active).

Consider `Nc1c(/C=C2/C=CC(=O)C(O)=C2)c(=O)nc2sc(CC(=O)N3CCCCC3)nn12`, for which the IC50 was 10.5 µM (active).

For the compound `Cc1[nH]nc(Nc2ccc(O)cc2)c1[N+](=O)[O-]`, the IC50 is 3.93 µM (active).

`COc1cc(/C=N/NC(=O)c2ccccc2)ccc1O`: the IC50 is 5.63 µM (active).

For the compound `COc1cc(/C=N/NC(=O)NC2CCCCC2)ccc1O`, the IC50 is 3.75 µM (active).

Consider `CSc1ccc(CCNC(=O)C2CCCN(S(=O)(=O)N3CCOCC3)C2)cc1` (stereo not drawn), for which the “inhibition” value is -1.03% (inactive).

For the compound `CCOC(=O)c1ccc(-c2c(-c3ccc4c(c3)OCO4)noc2-c2ccsc2)cc1F`, the “inhibition” value is -33.2% (inactive).

For `COc1cc(/C=C2/C(=O)c3cccc([N+](=O)[O-])c3C2=O)c(Br)cc1O`, the IC50 was 23.4 µM (active).

Take `CC(C)C(=O)c1ccc(O)c(O)c1`: the IC50 is 1.71 µM (active).

With `CN(C)c1ccc(NC(=O)CCN2CCN(c3ccccn3)CC2)cc1`, the IC50 was 4.88 µM (active).

With `O=C1C2C3C=CC(CC3)C2C(=O)N1/N=C/c1ccc(O)c(O)c1` (stereo not drawn), the IC50 was 5.65 µM (active).

For the compound `CCN(CC)c1ccc(NC(=O)COC(=O)COc2ccccc2[N+](=O)[O-])cc1`, the IC50 was 6.35 µM (active).

Take `COc1ccc(NC2CCCN(C(=O)c3ccc(OC)cc3OC)C2)cc1` (stereo not drawn): the IC50 is 3.38 µM (active).

As for `COc1ccc(N=Nc2c(N)n[nH]c2N)cc1`, the IC50 was 6.12 µM (active).

For the compound `O=C(CN1C(=O)/C(=C\c2ccco2)SC1=S)Nc1ccc(O)cc1C(=O)O`, the “inhibition” value was 16.6% (inactive).

Turning to `NC(=O)c1ccc(N2CCN(c3ccc(O)cc3)CC2)c([N+](=O)[O-])c1`, the IC50 was 7.83 µM (active).

For `Cc1ccc(CNC(=O)/C=C/c2ccc(S(=O)(=O)NCc3ccco3)cc2)cc1`, the “inhibition” value is -32.3% (inactive).

Turning to `Cc1ccc(N(C=NC#N)CC(=O)N2CCN(c3ccccc3)CC2)cc1`, the “inhibition” value was -3.12% (inactive).

Take `COc1cc(/C=C2/C(=O)NN(c3ccc(Cl)cc3)C2=O)ccc1OC(=O)c1ccco1`: the IC50 is 80 µM (active).

On to `Cc1ccc(S(=O)(=O)/N=C2/NC(=O)/C(=C\c3ccco3)S2)cc1`, for which the “inhibition” value is -7.12% (inactive).

As for `O=C(c1cccc(F)c1)N1CCC(N2CCOCC2)CC1`, the “inhibition” value is 0.59% (inactive).

On to `Cc1ccc(CN2CCN(Cc3cn[nH]c3-c3cccc(F)c3)CC2CCO)o1` (stereo not drawn), for which the “inhibition” value is 6.69% (inactive).

Regarding `O=C(N/N=C/c1ccc(O)c(O)c1)C1CC1`, the IC50 was 4.15 µM (active).

`O=c1c(OC2OC(CO)C(O)C(O)C2O)c(-c2ccc(O)c(O)c2)oc2cc(O)cc(O)c12` (stereo not drawn): the IC50 is 6.33 µM (active).

For `Cc1nonc1C(=O)N/N=C/c1ccc(O)c(O)c1`, the IC50 is 2.13 µM (active).

For `Cc1ccccc1/C=C/C(=O)c1ccc([N+](=O)[O-])o1`, the “inhibition” value is -26.8% (inactive).
